Data on 40 compounds can be found in PubChem BioAssay (NCI).

About 83,000 compounds went through this panel and 20% of them were active in at least one assay; those are over-represented in the sample as a whole.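 Activity criterion: percent growth below 10, measured after cells in 96-well plates were exposed to a single compound concentration for 48 hours.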 The source made the active and inactive calls.

The experiment has as its system HL-60(TB) leukemia. The experiment can be described thus: NCI-60 one-dose screen, 48 h (100 = growth as untreated, 0 = no growth, -100 = all killed). Conditions: 10 µM unless noted.
For `N#Cc1c(NC(=O)c2ccc(Br)cc2)sc2c1CCCC2`, the growth is 14.1% (inactive).

Consider `COc1cc(/C=C/c2cc(O)c3cc(C(C)=O)c(=O)oc3c2)cc2c1O[C@]1(C)CC[C@@H](O)C(C)(C)[C@H]1C2`, for which the growth was 4.64% (active).

As to `O=C(Nc1ccc([N+](=O)[O-])cc1)c1cc2ccccc2cc1O`, the growth is -16.7% (active).

As to `COC(=O)CCc1c(/C=C2\N=C(c3ccc[nH]3)C=C2OC)[nH]c(C)c1C(=O)OCc1ccccc1`, the growth was -14.3% (active).

As for `Cc1cc2ccccc2nc1-c1ccccc1F`, the growth was 97.4% (inactive).

In the case of `Cc1occc1-c1n[nH]c(=S)n1N1C(=O)CSC1=S`, the growth is 99.2% (inactive).

As for `COC(=O)N1CC(Oc2ccccn2)C2CC1c1ccccc1O2` (stereo not given), the growth was 99.8% (inactive).

For the compound `CN(C)c1nc(-c2cccs2)n2nc(-c3ccc(Cl)cc3)cc2n1`, the growth was 87.8% (inactive).

For the compound `O=C(c1ccccc1)N(CCCl)C(=O)N(CCCl)C(=O)c1ccccc1`, the growth is 90.6% (inactive).

As for `O=[N+]([O-])c1cccc(C2CC(c3ccccc3)=Nc3ccccc3S2)c1` (stereo not given), the growth is 84.7% (inactive).

Take `CC(C)(C)N1CC(OC(N)=O)C1`: the growth is 110% (inactive).

For `Cc1c(O)cc(-c2cnc(N/N=C/c3ccccc3)s2)c(O)c1C`, the growth is 19.1% (inactive).

With `O=C1OCc2cccc3cccc1c23`, the growth is 84.9% (inactive).

With `Cc1ccc(-c2nc(/C=C3/C(=O)Nc4ccc(F)cc43)c3ccccn23)cc1`, the growth was 110% (inactive).

With `COc1ccc(-n2nc3c(c2-c2ccc(OC)c(OC)c2)-c2oncc2CC3)cc1`, the growth is 88.4% (inactive).

Turning to `Cc1cc2nc(C(Cl)Cl)nc(-c3ccccc3)n2n1`, the growth was -14.1% (active).

`Cc1ccc(-c2nc(SCC(=O)c3ccc(C#N)cc3)[nH]c(=O)c2C#N)cc1`: the growth is 94.2% (inactive).

Turning to `c1ccc(-c2n(Cc3ccc4ccccc4n3)c3ccccc3[n+]2Cc2ccc3ccccc3n2)cc1`, the growth was -54% (active).

For the compound `O=C1CS/C(=N\Nc2cc(=O)[nH]c3ccccc23)N1c1ccccc1`, the growth was 96.2% (inactive).

For `CCOC(=O)CSc1c([N+](=O)[O-])ncn1C`, the growth is 91.4% (inactive).

Take `C=CCn1c(C)nc2cc(Nc3nc(N4CCCC4)nc4ccccc34)ccc21`: the growth is 88.5% (inactive).

On to `COc1cc(Cl)cc(-c2nn(-c3cccc(NC(=O)Nc4cccc(C(F)(F)F)c4)c3)cc2-c2ccncc2)c1`, for which the growth is -7.89% (active).

As for `CCOC(=O)c1cc(C(=O)c2cc(OC)c(OC)c(OC)c2)n2ccccc12`, the growth is -24.6% (active).

For the compound `COc1cc(NCc2ccc3nc(N)nc(N)c3c2C)cc(OC)c1OC` (tested in a mixture with another compound), the growth is 25.7% (inactive).

`Nc1nc(-c2ccccc2)cs1`: the growth was 115% (inactive).

Take `COc1ccc(C(=O)/C=C/c2cc(C(=O)c3cc(OC)c(OC)c(OC)c3)ccc2OC)cc1`: the growth is 75.3% (inactive).

Take `O=C1/C(=C/c2ccccc2)CN(C(=O)C(Cl)Cl)C/C1=C\c1ccccc1`: the growth was -15.3% (active).

In the case of `COc1cc(C=O)ccc1Oc1ccc([N+](=O)[O-])cc1[N+](=O)[O-]`, the growth was 95.1% (inactive).

Take `Cn1cc(-c2nonc2-c2cn(C)c3ccccc23)c2ccccc21`: the growth was -27% (active).

With `CCCCCCSc1ncnc2nc[nH]c12`, the growth is 72.2% (inactive).

In the case of `CC(C)(C)c1cc(C=Nc2cccc(C(F)(F)F)c2)c(O)c(C(C)(C)C)c1`, the growth was 90.1% (inactive).

As to `Nc1nc(Nc2ccc(Cl)cc2)nn1S(=O)(=O)c1ccc(-c2ccc(F)cc2)cc1`, the growth is 110% (inactive).

Regarding `CN1CCC(CNc2ccc3ncc(-c4cccc(OC(F)(F)F)c4)n3n2)CC1`, the growth was -37.1% (active).

In the case of `Cc1ccc2oc(=O)cc(C3c4ccc([nH]4)C(c4cc(=O)oc5ccc(C)cc45)c4ccc([nH]4)C(c4cc(=O)oc5ccc(C)cc45)c4ccc([nH]4)C(c4cc(=O)oc5ccc(C)cc45)c4ccc3[nH]4)c2c1` (stereo not given), the growth was -24% (active).

As for `O=c1cc(-c2nccc3c2[nH]c2ccccc23)c2cc(Cl)ccc2o1`, the growth was 0.737% (active).

With `O=C1Nc2ccccc2/C1=N/N=C/c1c[nH]c2ccccc12`, the growth was 86.2% (inactive).

As for `COc1cc2c(cc1[N+](=O)[O-])-c1ccc([N+](=O)[O-])cc1/C2=N/NC(N)=S`, the growth is 88.3% (inactive).

As for `O=C1CCCCN1CCCCC#Cc1ccccc1C#Cc1ccc([N+](=O)[O-])cc1`, the growth is -25.7% (active).

On to `CCCn1cnc2c(c1=N)C(c1ccc(F)cc1)c1sc3c(F)cccc3c1O2` (stereo not given), for which the growth was 3.36% (active).

`CCCCOc1nc2c(C)cccc2cc1-c1cc(-c2ccc(Cl)cc2)nc(-c2ccc(Cl)cc2)c1`: the growth was 98.8% (inactive).
